Data from ChEMBL document CHEMBL5724796, “Tm Shift (DSF) assay results for EUbOPEN Chemogenomics Library” (2024).
Residues, ends and D or L forms follow the SMILES beside them. *: point of attachment. Cbz = O=C(OCc1ccccc1)*; CH2F = FC*

Columns and labels:
Conditions in all cases: Compound concentration 20.0 uM
[1] = molecular target: Tyrosine-protein kinase ABL1 (Homo sapiens) (UniProt P00519)
[2] = molecular target: Bromodomain-containing protein 4 (Homo sapiens) (UniProt O60885)
[3] = molecular target: Cyclin-dependent kinase 2 (Homo sapiens) (UniProt P24941)
[4] = molecular target: Casein kinase I isoform delta (Homo sapiens) (UniProt P48730)
[5] = molecular target: Glycogen synthase kinase-3 beta (Homo sapiens) (UniProt P49841)
[6] = molecular target: Mitogen-activated protein kinase 1 (Homo sapiens) (UniProt P28482)
[7] = molecular target: T1, Aurora kinase A (Homo sapiens) (UniProt O14965)
T1 sequence (whole entry): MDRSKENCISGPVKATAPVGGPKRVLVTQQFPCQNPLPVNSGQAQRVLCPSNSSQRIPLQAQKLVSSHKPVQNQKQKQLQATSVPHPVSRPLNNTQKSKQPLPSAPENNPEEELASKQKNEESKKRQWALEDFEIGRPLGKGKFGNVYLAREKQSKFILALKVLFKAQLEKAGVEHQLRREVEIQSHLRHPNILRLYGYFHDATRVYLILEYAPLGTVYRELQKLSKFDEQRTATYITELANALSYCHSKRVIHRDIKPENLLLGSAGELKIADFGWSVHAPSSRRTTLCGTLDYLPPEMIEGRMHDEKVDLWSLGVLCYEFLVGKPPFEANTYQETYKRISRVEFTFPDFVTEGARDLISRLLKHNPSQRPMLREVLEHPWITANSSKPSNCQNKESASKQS

[8] = molecular target: T2, Transcription intermediary factor 1-alpha (Homo sapiens) (UniProt O15164)
T2 sequence (whole entry): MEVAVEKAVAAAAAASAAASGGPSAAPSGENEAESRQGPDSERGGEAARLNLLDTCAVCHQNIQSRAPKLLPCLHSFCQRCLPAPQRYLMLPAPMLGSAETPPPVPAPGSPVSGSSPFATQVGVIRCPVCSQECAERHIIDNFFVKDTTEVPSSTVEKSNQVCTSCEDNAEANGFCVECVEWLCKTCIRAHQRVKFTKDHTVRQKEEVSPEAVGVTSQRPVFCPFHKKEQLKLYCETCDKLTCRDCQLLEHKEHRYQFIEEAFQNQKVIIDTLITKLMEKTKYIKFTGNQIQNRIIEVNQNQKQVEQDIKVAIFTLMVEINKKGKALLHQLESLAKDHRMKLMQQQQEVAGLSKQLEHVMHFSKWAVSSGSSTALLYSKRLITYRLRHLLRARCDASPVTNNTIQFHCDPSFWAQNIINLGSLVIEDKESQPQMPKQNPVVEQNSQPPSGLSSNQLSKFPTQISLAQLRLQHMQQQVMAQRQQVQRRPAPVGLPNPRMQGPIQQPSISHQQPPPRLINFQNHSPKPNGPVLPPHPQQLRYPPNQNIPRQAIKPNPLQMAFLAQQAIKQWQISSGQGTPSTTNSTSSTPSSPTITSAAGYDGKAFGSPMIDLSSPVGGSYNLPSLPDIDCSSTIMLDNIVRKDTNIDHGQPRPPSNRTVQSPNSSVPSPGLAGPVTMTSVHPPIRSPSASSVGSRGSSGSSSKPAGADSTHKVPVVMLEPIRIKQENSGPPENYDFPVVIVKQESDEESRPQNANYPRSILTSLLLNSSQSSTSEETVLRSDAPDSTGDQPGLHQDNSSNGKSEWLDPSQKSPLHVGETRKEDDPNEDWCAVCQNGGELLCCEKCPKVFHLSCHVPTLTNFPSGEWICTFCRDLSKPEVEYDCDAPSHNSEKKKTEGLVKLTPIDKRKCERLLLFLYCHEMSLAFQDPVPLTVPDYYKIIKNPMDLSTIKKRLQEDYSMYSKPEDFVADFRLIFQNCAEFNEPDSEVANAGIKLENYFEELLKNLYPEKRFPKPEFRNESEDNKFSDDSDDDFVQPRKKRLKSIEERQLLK

Chain of Casein kinase I isoform delta (Homo sapiens) (P48730 whole entry, looked up, canonical isoform): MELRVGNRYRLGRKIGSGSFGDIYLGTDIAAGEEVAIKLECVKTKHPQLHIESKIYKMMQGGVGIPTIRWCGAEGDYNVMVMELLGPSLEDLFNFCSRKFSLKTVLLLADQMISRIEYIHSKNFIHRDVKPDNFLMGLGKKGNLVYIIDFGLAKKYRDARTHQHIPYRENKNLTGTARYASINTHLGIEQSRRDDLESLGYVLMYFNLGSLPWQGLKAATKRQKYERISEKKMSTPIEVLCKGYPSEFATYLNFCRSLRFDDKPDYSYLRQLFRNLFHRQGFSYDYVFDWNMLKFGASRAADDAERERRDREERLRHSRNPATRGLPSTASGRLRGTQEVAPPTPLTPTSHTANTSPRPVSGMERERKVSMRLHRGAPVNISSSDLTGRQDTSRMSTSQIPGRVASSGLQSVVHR
Chain of Glycogen synthase kinase-3 beta (Homo sapiens) (P49841 whole entry, looked up): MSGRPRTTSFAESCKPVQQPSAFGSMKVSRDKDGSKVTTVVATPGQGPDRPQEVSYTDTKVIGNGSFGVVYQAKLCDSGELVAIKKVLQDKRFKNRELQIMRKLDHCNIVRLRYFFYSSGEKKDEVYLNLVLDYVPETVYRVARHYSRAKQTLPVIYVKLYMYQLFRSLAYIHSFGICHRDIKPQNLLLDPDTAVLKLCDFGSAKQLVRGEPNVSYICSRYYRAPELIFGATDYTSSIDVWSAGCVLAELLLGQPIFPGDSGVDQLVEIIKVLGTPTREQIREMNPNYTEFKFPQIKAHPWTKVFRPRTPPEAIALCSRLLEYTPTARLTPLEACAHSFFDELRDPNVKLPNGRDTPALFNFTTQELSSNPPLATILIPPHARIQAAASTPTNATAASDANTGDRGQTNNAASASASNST
Chain of Tyrosine-protein kinase ABL1 (Homo sapiens) (P00519 whole entry): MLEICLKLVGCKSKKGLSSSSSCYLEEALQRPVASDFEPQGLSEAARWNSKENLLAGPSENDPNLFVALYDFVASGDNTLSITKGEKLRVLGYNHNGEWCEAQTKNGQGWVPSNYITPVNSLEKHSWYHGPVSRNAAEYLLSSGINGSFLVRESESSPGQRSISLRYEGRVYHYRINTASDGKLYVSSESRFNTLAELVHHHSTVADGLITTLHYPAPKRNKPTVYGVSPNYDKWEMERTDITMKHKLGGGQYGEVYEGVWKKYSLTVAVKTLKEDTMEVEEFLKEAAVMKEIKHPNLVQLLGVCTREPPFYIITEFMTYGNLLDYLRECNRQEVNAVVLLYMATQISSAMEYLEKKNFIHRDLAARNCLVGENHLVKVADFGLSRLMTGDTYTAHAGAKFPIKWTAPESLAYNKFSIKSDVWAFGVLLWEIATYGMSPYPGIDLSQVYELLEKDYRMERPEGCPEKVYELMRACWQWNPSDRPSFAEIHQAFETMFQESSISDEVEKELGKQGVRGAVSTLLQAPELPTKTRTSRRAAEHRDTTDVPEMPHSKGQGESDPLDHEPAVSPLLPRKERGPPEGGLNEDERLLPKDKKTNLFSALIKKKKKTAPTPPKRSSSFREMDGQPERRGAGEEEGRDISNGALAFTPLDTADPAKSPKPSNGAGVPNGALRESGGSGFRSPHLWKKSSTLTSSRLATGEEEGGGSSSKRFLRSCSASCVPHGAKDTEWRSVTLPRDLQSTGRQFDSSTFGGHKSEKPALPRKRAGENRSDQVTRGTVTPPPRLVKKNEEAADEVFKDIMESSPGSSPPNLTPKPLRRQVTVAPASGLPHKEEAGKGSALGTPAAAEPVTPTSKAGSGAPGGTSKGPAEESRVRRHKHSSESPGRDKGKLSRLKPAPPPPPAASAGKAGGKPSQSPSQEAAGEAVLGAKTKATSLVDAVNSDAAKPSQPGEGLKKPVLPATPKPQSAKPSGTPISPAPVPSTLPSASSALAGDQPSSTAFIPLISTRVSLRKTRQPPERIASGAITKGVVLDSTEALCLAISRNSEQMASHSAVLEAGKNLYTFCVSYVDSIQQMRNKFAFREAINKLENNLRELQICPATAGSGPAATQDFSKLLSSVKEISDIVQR
Chain of Mitogen-activated protein kinase 1 (Homo sapiens) (P28482 whole entry): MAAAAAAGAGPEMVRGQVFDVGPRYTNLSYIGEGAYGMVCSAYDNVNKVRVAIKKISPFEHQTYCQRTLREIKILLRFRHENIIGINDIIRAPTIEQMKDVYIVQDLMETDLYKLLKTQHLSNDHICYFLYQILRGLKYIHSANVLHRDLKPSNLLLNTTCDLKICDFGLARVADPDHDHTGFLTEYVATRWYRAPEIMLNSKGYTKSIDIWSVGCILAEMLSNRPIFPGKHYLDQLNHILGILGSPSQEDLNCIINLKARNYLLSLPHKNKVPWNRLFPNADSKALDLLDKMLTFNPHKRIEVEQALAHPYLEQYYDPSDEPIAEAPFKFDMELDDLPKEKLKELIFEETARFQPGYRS

| SMILES | ΔTm [1] [°C] | ΔTm [2] [°C] | ΔTm [3] [°C] | ΔTm [4] [°C] | ΔTm [5] [°C] | ΔTm [6] [°C] | ΔTm [7] [°C] | ΔTm [8] [°C] |
| --- | --- | --- | --- | --- | --- | --- | --- | --- |
| O=C(CNC(=O)[C@H](COP(=O)(O)O)NC(=O)CCc1c[nH]c2ccccc12)NCCCCc1ccccc1 | 0.34 | -3.51 | 0.72 | -0.09 | -0.2 | 0.17 | -1.56 | 0.45 |
| C=C(C)[C@@H](CC=C(C)C)C[C@@]12C[C@@H](CC=C(C)C)C(C)(C)[C@@](CC=C(C)C)(C(=O)C(C(=O)c3ccc(O)c(O)c3)=C1O)C2=O | 0.52 | -5.01 | -3.75 | 0.51 | -0.68 | -6.65 | 0.51 | -0.01 |
| CCC(NC(=O)C(CC(C)C)NC(=O)OCc1ccccc1)C(=O)C(=O)NCCCN1CCOCC1 (centres undefined) | 0.13 | -2.44 | -0.24 | 0.08 | -1.31 | -0.33 | -0.93 | -1.35 |
| CS(=O)(=O)c1ccc(-c2cnc(NCc3ccco3)n3cnnc23)cc1 | 0.92 | -0.86 | 0.28 | 0.44 | -2.03 | 0.02 | 0.67 | -1.77 |
| COc1ncc(C)c(-c2ccc3c(c2)[nH]c(=O)c2cnn([C@H]4CCOC4)c23)c1C | 1.31 | -3.36 | -0.21 | -0.26 | 0.55 | -0.06 | -2.59 | -0.98 |
| COc1ccc(Cc2nc(O)c3c(C)nc([C@@H](CCCc4ccccc4)[C@@H](C)O)n3n2)cc1OC | -0.12 | -2.72 | 0 | -0.14 | 1.15 | 0.16 | -1.36 | -0.56 |
| COc1ccc(OC)c(-c2nnc3n2N=C(c2ccc(OC)c(OC)c2)CS3)c1 | 0.21 | 2.23 | -0.04 | -0.07 | -1.12 | 0.55 | -1.28 | 1.86 |
| CC(C)(C)OC(=O)Nc1ccc(CNc2nccc(Nc3cc(C(=O)OC(C)(C)C)[nH]n3)n2)cc1 | 2.57 | -0.88 | 5.67 | 0.13 | 0.97 | -2.08 | 26.1 | 0.26 |
| CCC(=O)N[C@H]1CC[C@@H](C(=O)N(C)c2ccc(-c3nc4ccccc4o3)cc2)C1 | 0.54 | 0.67 | -0.03 | 0.1 | -0.48 | -0.17 | -0.05 | -0.29 |
| CCn1c(=O)c(C)cn(Cc2nnc(-c3ccc(F)c(OC)c3F)s2)c1=O | 0.22 | -0.83 | 0.23 | 0.22 | 0 | -4.56 | -2.75 | -0.83 |
| CCOc1ccc(Cc2cc([C@]34OC[C@](CO)(O3)[C@@H](O)[C@H](O)[C@H]4O)ccc2Cl)cc1 | 0.25 | 2.11 | 0.62 | -0.26 | -0.1 | 0.67 | -0.99 | 1.7 |
| C[C@@H](Oc1ccc(CNC(=O)c2cccnc2Oc2ccc3c(c2)OCO3)c(F)c1)C(=O)O | 0.69 | -1.71 | 0.09 | -0.5 | -0.12 | 0.23 | -1.52 | -0.05 |
| CC/C(=C(/CC)c1ccc(O)cc1)c1ccc(O)cc1 | -0.96 | -4.78 | -5.57 | -0.81 | -3.54 | -12.2 | -1.78 | 1.49 |
| Cc1cc(C)nc(SCC(=O)Nc2ncc(Cc3cccc4ccccc34)s2)n1 | 1.25 | -0.67 | 0.38 | 5.19 | -0.21 | -4.06 | -1.18 | 5.54 |
| Cc1cc(N2C[C@@H](C)N[C@@H](C)C2)ncc1-c1ccc(-c2nc3c(ccn3C)c(=O)[nH]2)cc1 | 1.3 | -0.52 | 0.78 | 0.59 | 0.66 | 0.08 | -1.4 | 0.61 |
| Cc1cnc(-c2ccccc2C(C)C)nc1NCc1ccc(-n2ccnn2)cc1 | 0.32 | -1.87 | -0.07 | -7.36 | 0.1 | 0.55 | -2.6 | -0.58 |
| CC(=O)N[C@@H](CC(=O)O)C(=O)N[C@@H](CC(N)=O)C(=O)N[C@@H](CC(C)C)C(=O)N[C@H](C=O)CC(=O)O | 0.21 | -3.48 | 0.27 | -0.23 | -0.99 | 0.1 | -0.95 | 0.8 |
| COc1ccc([C@@H]2CNC(=O)C2)cc1OC1CCCC1 | 0.51 | -3.17 | 0.13 | -0.19 | -0.23 | 0.08 | -2.43 | 0.65 |
| CC(=O)N[C@@H](CC(=O)O)C(=O)N[C@@H](CCC(=O)O)C(=O)N[C@H](C(=O)N[C@H](C=O)CC(=O)O)C(C)C | -0.28 | -1.5 | -0.58 | -0.17 | -0.28 | -0.74 | -1.77 | -1.09 |
| COc1cc(Cl)ccc1C1=CN(c2ccc(-c3ccccc3OC)cc2)C2=NCCCN12 | 0.67 | -3.63 | -0.6 | -0.21 | -0.51 | -0.14 | -2.63 | -1.41 |
| CCCSc1nc(N[C@@H]2C[C@H]2c2ccc(F)c(F)c2)c2nnn([C@@H]3C[C@H](OCCO)[C@@H](O)[C@H]3O)c2n1 | 0.97 | -3.15 | -0.32 | -0.02 | -1.82 | 0.5 | -2.27 | 0.03 |
| CSCC[C@H](NC(=O)[C@H](CC(=O)O)NC(C)=O)C(=O)N[C@@H](CCC(N)=O)C(=O)N[C@H](C=O)CC(=O)O (Ac-DMQD-aldehyde) | 0.11 | -1.14 | -0.29 | 0.02 | -0.48 | -0.4 | -1.16 | -0.9 |
| COC(=O)CC(NC(=O)C(C)NC(=O)C(NC(=O)C(CC(=O)OC)NC(=O)C(NC(=O)OCc1ccccc1)C(C)C)C(C)C)C(=O)CF (centres undefined) (Cbz-VD(OMe)VAD(OMe)-CH2F; configuration not given here) | 0.15 | -1.13 | 0.27 | -0.22 | 0.19 | 0.29 | -1.87 | -0.97 |
